In PubChem BioAssay:
For some assays here: Results with a measured potency or affinity are listed apart. Calls of active or inactive are those of the source.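 Rule for the calls, unless noted: active = primary screen hit whose calcium fluorescence ratio, in both repeats, exceeds the weak agonist control mean by 3 SD; inactive = the rest.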

Experiments:
[1] = system: TRPC4 beta (transient receptor potential cation channel C4), mouse; assay: TRPC4 cation channel opening, retest – cell-based, Fluo4 calcium, HEK293 TRPC4beta/mu-opioid, duplicates, 10 µM, confirmation (AID 2426;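 active = fluorescence ratio normalized to control raised more than 50% in primary screen plus both repeat runs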;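 for activation: percent rise of integrated ratio over buffer wells lacking compound which define 0%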); settings: Fluo4 calcium fluorescence, at 10 µM; stronger effect = higher value
[2] = system: transient receptor potential cation channel C4 beta (TRPC4), mouse; assay: TRPC4 cation channel opening, second retest – cell-based, second round, Fluo4, HEK293 TRPC4beta/mu-opioid, 1 µM, confirmation (AID 2461;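 active = primary screen active and over 50% activation in each of two duplicate runs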); settings: Fluo4 calcium fluorescence, at 1 µM; stronger effect = higher value
[3] = system: TRPC4 (transient receptor potential cation channel C4 beta), mouse; assay: potentiation of DAMGO EC20 TRPC4 response – cell-based, second round, Fluo-4, HEK293 TRPC4beta/mu-opioid, 1 µM, confirmation (AID 2554;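 active = primary screen hit whose fluorescence ratio, in both repeats, exceeds the weak agonist control mean by 3 SD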); settings: DAMGO EC20, Fluo-4 calcium flux, at 1 µM; stronger effect = higher value
[4] = system: TRPC4 beta (transient receptor potential cation channel C4), mouse; assay: potentiation of DAMGO EC20 TRPC4 response – cell-based, Fluo-4, HEK293 TRPC4beta/mu-opioid, confirmation (AID 2555); settings: DAMGO EC20, Fluo-4 calcium flux, at 10 µM; stronger effect = higher value
[5] = biological target: Short transient receptor potential channel 4 (Mus musculus) (UniProt Q9QUQ5); assay: blockers of DAMGO-evoked TRPC4 calcium flux – cell-based, Fluo4, HEK293 TRPC4beta/mu-opioid, confirmation (AID 2636;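 active = calcium signal cut by more than 3 SD below the full-agonist control yet still positive, in both repeats and the earlier primary screen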); settings: at 10 µM; stronger effect = higher value
Chain of Short transient receptor potential channel 4 (Mus musculus) (Q9QUQ5 whole entry, looked up): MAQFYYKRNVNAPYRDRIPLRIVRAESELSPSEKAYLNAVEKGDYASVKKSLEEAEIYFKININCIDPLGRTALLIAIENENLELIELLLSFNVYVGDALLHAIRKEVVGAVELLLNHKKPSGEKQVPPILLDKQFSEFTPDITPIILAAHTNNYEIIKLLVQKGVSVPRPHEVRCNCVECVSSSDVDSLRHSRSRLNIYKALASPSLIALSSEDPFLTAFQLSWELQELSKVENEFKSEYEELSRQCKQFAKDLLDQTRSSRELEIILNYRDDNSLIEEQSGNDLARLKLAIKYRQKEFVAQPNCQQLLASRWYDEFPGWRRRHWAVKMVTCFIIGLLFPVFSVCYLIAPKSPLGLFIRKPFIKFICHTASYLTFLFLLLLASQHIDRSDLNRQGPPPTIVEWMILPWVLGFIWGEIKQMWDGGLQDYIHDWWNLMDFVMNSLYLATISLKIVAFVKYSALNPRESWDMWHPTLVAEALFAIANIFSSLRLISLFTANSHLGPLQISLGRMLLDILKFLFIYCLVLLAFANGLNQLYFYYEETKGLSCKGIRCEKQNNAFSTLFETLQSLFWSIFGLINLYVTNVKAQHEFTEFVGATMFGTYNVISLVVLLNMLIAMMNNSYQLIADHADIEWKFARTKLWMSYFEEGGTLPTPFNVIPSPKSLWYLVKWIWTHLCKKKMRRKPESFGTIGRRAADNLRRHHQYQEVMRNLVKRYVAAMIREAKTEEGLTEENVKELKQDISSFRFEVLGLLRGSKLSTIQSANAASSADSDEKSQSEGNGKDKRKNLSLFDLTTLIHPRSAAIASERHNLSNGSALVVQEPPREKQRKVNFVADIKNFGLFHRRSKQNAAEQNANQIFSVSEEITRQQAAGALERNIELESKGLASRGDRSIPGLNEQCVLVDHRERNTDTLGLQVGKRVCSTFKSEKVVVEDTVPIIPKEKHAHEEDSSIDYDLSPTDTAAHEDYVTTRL

[6] = biological target: Short transient receptor potential channel 4 (Mus musculus) (UniProt Q9QUQ5); assay: blockers of DAMGO-evoked TRPC4 calcium flux – cell-based, second round, Fluo4, HEK293 TRPC4beta/mu-opioid, 1 µM, confirmation (AID 2637;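 active = calcium signal ratio cut to more than 3 SD under the fully stimulated control mean yet still positive, in both repeats and the primary screen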;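 for inhibition: percent of integrated ratio relative to wells lacking test compound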); settings: at 1 µM; stronger effect = higher value
[7] = biological target: Short transient receptor potential channel 4 (Mus musculus) (UniProt Q9QUQ5); assay: calcium entry via TRPC4 opening agents – cell-based, HEK293 TRPC4/mu-opioid, Fluo-4 calcium, dose response (AID 434937;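 active = primary screen activator hit with a dose response curve and TRPC4 channel activation at any tested dose; inactive = no activation, no dose response, or not a primary hit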)
[8] = biological target: Short transient receptor potential channel 4 (Mus musculus) (UniProt Q9QUQ5); assay: potentiation of DAMGO-evoked TRPC4 calcium signal – cell-based, HEK293 TRPC4/mu-opioid, Fluo-4 calcium, EC20 DAMGO, dose response (AID 434941;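 active = earlier screen potentiator hit that boosts the TRPC4 ion channel at some dose, with a dose response; inactive = no potentiation, no dose response, or not a prior hit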;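 note: calcium entry triggered by an EC20 dose of DAMGO at the co-expressed mu-opioid receptor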)
[9] = biological target: Short transient receptor potential channel 6 (Mus musculus) (UniProt Q61143); assay: TRPC6 blockade by TRPC4 inhibitor hits – cell-based, HEK293, membrane potential dye, duplicate, selectivity assay for TRPC4 inhibitor project, confirmation (AID 434948;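 active = active in primary screen and both duplicates, each dropping signal beyond three positive-control SD with fluorescence still positive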); settings: HEK293 TRPC6, membrane potential dye fluorescence, at 10 µM, stimulated with maximal-effect acetylcholine; stronger effect = higher value
Chain of Short transient receptor potential channel 6 (Mus musculus) (Q61143 whole entry, looked up): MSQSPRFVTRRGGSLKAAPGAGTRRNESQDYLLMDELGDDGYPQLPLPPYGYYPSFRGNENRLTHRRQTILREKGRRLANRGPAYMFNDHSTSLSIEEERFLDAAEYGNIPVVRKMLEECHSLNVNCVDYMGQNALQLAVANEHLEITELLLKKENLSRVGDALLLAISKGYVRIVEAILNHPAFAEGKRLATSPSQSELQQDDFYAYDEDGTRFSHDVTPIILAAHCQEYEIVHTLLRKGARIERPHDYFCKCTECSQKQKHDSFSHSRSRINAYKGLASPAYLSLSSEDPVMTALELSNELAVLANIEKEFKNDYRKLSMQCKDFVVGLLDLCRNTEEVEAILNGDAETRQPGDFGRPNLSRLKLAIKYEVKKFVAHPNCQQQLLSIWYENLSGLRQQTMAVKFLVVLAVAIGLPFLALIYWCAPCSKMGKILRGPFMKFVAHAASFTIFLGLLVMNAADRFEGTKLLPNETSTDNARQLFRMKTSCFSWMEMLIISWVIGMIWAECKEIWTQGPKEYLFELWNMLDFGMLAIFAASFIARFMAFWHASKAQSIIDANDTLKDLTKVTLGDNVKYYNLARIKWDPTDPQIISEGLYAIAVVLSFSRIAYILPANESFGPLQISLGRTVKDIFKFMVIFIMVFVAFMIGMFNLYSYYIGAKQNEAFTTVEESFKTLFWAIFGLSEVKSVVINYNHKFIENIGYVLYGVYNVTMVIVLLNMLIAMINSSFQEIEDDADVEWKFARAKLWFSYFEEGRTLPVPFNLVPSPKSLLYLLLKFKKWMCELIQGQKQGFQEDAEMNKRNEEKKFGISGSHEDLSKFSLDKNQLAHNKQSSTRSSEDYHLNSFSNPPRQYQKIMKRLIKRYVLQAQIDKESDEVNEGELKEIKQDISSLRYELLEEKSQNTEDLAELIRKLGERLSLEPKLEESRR

[10] = biological target: Short transient receptor potential channel 6 (Mus musculus) (UniProt Q61143); assay: TRPC6 opening by TRPC4 activator hits – cell-based, HEK293, membrane potential dye, duplicate, selectivity assay for TRPC4 activator project, confirmation (AID 434950;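 active = membrane potential signal rise above negative control mean plus 3 SD in both duplicates, also active in the earlier TRPC4 screen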); settings: HEK293 TRPC6, membrane potential fluorescence, at 10 µM; activation: stronger effect = higher value; outcome: activation
[11] = biological target: Short transient receptor potential channel 6 (Mus musculus) (UniProt Q61143); assay: positive modulators of mouse TRPC6 channel – HEK293 cells, membrane potential dye, duplicate, selectivity assay for TRPC4 potentiator project, confirmation (AID 434952;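 active = compound raising the membrane signal above positive-control mean plus 3 SD in both repeats, and a primary screen hit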); settings: HEK293 TRPC6, membrane potential dye fluorescence, at 10 µM, maximal acetylcholine added after compound; stronger effect = higher value
[12] = biological target: Short transient receptor potential channel 4 (Mus musculus) (UniProt Q9QUQ5); assay: calcium flux activators in TRPC4/5HT1a cells, counter-screen for TRPC4 activator project, cell-based, second counter screen, HEK293 TRPC4/5HT1a, Fluo-4 (AID 434977;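 active = calcium signal rise above buffer-control mean plus 5 SD in both duplicates, and also a hit in the primary screen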;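 for activation: plate controls were assay buffer for no effect and maximal serotonin response for full effect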); settings: Fluo-4 calcium flux, at 10 µM; stronger effect = higher value
[13] = serotonin-gated TRPC4 signal block – cell-based, second counter screen, HEK293 TRPC4/5HT1a, Fluo-4, counter-screen for TRPC4 inhibitor project, confirmation (AID 434978;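 active = primary screen active whose calcium signal fell more than 3 SD beyond the full-serotonin control mean in both duplicate plates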;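 for outcome: serotonin given first at submaximal then at maximal dose after compound preincubation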); settings: Fluo-4 calcium flux, at 10 µM, serotonin added to trigger calcium flux; stronger effect = higher value
[14] = system: TRPC4 (mouse), co-expressed with 5HT1a in HEK293; assay: enhancement of serotonin-evoked TRPC4 response – cell-based, second counter screen, HEK293 TRPC4/5HT1a, Fluo-4, counter-screen for TRPC4 potentiator project, confirmation (AID 434979;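 active = signal rise over 3 SD above mean of control wells given weak agonist, in both repeats and first screen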); settings: Fluo-4 calcium flux, at 10 µM, serotonin added at its EC20 dose; stronger effect = higher value
[15] = nonspecific calcium rise without TRPC4 – cell-based, HEK293 mu-opioid receptor line, counter-screen for TRPC4 activator project, confirmation (AID 449723;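 active = hit in primary screen, with calcium signal over 5 SD above buffer well mean in both duplicates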;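 note: counter screen cells carry the mu-opioid receptor alone and lack TRPC4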); settings: HEK293 mu-opioid cells, Fluo-4 calcium fluorescence, at 10 µM; stronger effect = higher value
[16] = nonspecific potentiation of DAMGO calcium response – cell-based, HEK293 mu-opioid receptor line, counter-screen for TRPC4 allosteric potentiator project, confirmation (AID 449724;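 active = calcium signal rise more than 3 SD above the low-dose agonist control mean, in both duplicate plates and the primary screen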); settings: HEK293 mu-opioid receptor cells, Fluo-4 calcium flux, at 10 µM, compound added before EC20 DAMGO stimulus; stronger effect = higher value

COc1cc(C(F)(F)F)nc2c(Br)c(C(C)(C)C)nn12
active: inhibition [5] 92% | inhibition [6] 65% | inhibition [13] 35.3%
inactive: outcome [1] | outcome [2] | outcome [3] | outcome [4] | outcome [7] | outcome [8] | outcome [9] | outcome [10] | outcome [11] | outcome [12] | outcome [14] | outcome [15] | outcome [16]

Clc1ccccc1CSc1nc2ccncc2[nH]1
active: inhibition [5] 99%
inactive: outcome [1] | outcome [2] | outcome [3] | outcome [4] | outcome [6] | outcome [7] | outcome [8] | outcome [9] | outcome [10] | outcome [11] | outcome [12] | outcome [13] | outcome [14] | outcome [15] | outcome [16]

COc1ccc(Nc2cc(C)nc3ccccc23)cc1
active: inhibition [5] 86% | inhibition [9] 39% | inhibition [13] 28.9%
inactive: outcome [1] | outcome [2] | outcome [3] | outcome [4] | outcome [6] | outcome [7] | outcome [8] | outcome [10] | outcome [11] | outcome [12] | outcome [14] | outcome [15] | outcome [16]

CCCCn1c(NC(=O)c2ccccc2)nc2ccccc21
active: potentiation [4] 20%
inactive: outcome [1] | outcome [2] | outcome [3] | outcome [5] | outcome [6] | outcome [7] | outcome [8] | outcome [9] | outcome [10] | outcome [11] | outcome [12] | outcome [13] | outcome [14] | outcome [15] | outcome [16]

Cc1ccc(C)c(S(=O)(=O)/N=C2\C=C(NS(=O)(=O)c3ccccc3)C(=O)c3ccccc32)c1
inactive: outcome [1] | outcome [2] | outcome [3] | outcome [4] | outcome [6] | outcome [7] | outcome [8] | outcome [10] | outcome [11] | outcome [12] | outcome [13] | outcome [14] | outcome [15] | outcome [16]
active: inhibition [5] 92% | inhibition [9] 33%

c1ccc(COC(CN2CCCCCC2)CN2CCCCCC2)cc1
inactive: outcome [1] | outcome [2] | outcome [3] | outcome [4] | outcome [6] | outcome [7] | outcome [8] | outcome [9] | outcome [10] | outcome [11] | outcome [12] | outcome [14] | outcome [15] | outcome [16]
active: inhibition [5] 93% | inhibition [13] 31.1%

c1ccn2cc(C34CC5CC(CC(C5)C3)C4)nc2c1
active: inhibition [5] 69% | inhibition [13] 41.3%
inactive: outcome [1] | outcome [2] | outcome [3] | outcome [4] | outcome [6] | outcome [7] | outcome [8] | outcome [9] | outcome [10] | outcome [11] | outcome [12] | outcome [14] | outcome [15] | outcome [16]

O=[N+]([O-])c1ccc(O)c(C2=NNC(c3ccccc3F)C2)c1 (centres undefined)
inactive: outcome [2] | outcome [3] | outcome [4] | outcome [6] | outcome [7] | outcome [8] | outcome [10] | outcome [11] | outcome [13] | outcome [14] | outcome [16]
active: activation [1] 87% | inhibition [5] 55% | inhibition [9] 50% | activation [12] 8.52% | activation [15] 20.8%

CC[n+]1c(/C=C/Nc2ccccc2)oc2ccc(OC)cc21
inactive: outcome [1] | outcome [2] | outcome [3] | outcome [4] | outcome [6] | outcome [7] | outcome [8] | outcome [10] | outcome [11] | outcome [12] | outcome [14] | outcome [15] | outcome [16]
active: inhibition [5] 92% | inhibition [9] 46.5% | inhibition [13] 34%

CCN(CC)CCN(C(=O)c1ccccc1OC)c1nc2ccc(F)cc2s1
active: inhibition [5] 84%
inactive: outcome [1] | outcome [2] | outcome [3] | outcome [4] | outcome [6] | outcome [7] | outcome [8] | outcome [9] | outcome [10] | outcome [11] | outcome [12] | outcome [13] | outcome [14] | outcome [15] | outcome [16]

COCCn1c(SCc2ccccc2F)nc2ccccc2c1=O
active: inhibition [5] 88% | inhibition [13] 20.8%
inactive: outcome [1] | outcome [2] | outcome [3] | outcome [4] | outcome [6] | outcome [7] | outcome [8] | outcome [9] | outcome [10] | outcome [11] | outcome [12] | outcome [14] | outcome [15] | outcome [16]

Cc1cccn2c(=O)c(/C=N/O)c(N3CCCC3)nc12
inactive: outcome [1] | outcome [2] | outcome [3] | outcome [4] | outcome [7] | outcome [8] | outcome [9] | outcome [10] | outcome [11] | outcome [12] | outcome [14] | outcome [15] | outcome [16]
active: inhibition [5] 57% | inhibition [6] 72% | inhibition [13] 35%

O=C(OCC(=O)N1CCc2ccccc2C1)c1cccc([N+](=O)[O-])c1
active: inhibition [5] 95% | inhibition [6] 47% | inhibition [13] 40.7%
inactive: outcome [1] | outcome [2] | outcome [3] | outcome [4] | outcome [7] | outcome [8] | outcome [9] | outcome [10] | outcome [11] | outcome [12] | outcome [14] | outcome [15] | outcome [16]

COc1ccc(C2C(C(C)=O)=C(O)C(=O)N2c2ccc(Br)cc2)cc1 (centres undefined)
inactive: outcome [1] | outcome [2] | outcome [3] | outcome [4] | outcome [7] | outcome [8] | outcome [9] | outcome [10] | outcome [11] | outcome [12] | outcome [14] | outcome [15] | outcome [16]
active: inhibition [5] 84% | inhibition [6] 62% | inhibition [13] 23.3%
